# Laboratory results taken from PubChem BioAssay.
# The source made the active and inactive calls.
# Assays:
# [1] = optical density shifts of acrAB sulA E. coli – strain DRC41, OD650, 48 h, E. coli filamentation inducer project, primary screen (AID 1152); conditions: higher = more signal, called active from +8 up or from −8 down;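 also: E. coli MC1000 strain DRC41 lacking acrAB efflux pump and sulA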
# [2] = probe aLefty1 binding on compound microarray – biochemical, small-molecule microarray, 635/667 nm fluorescence, primary screen (AID 1153); conditions: higher = more signal;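 also: score merges spot fluorescence with signal-to-noise ratio from the scanned slide images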
# [3] = plasmodial surface anion channel blockers, osmotic lysis – cell-based, P. falciparum Indochina, OD700, 1 h, primary screen (AID 1154); conditions: P. falciparum Indochina infected RBC osmotic lysis, higher = more signal, called active from +8 up or from −8 down
# [4] = plasmodial surface anion channel blockers, osmotic lysis – cell-based, P. falciparum Indochina, OD700, 2 h, primary screen (AID 1155);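 also: lysis reports solute entry through the parasite surface anion channel PSAC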; conditions: P. falciparum Indochina infected erythrocytes, higher = more signal, called active from +8 up or from −8 down
# [5] = changes in parasitized red cell lysis, either direction – P. falciparum Indochina, OD700, 3 h, PSAC antagonist project, primary screen (AID 1156); conditions: P. falciparum-infected erythrocytes, osmotic lysis, higher = more signal, called active from +8 up or from −8 down
# [6] = plasmodial surface anion channel blockers, osmotic lysis – cell-based, P. falciparum Indochina, OD700, 18 h, primary screen (AID 1157); conditions: P. falciparum Indochina infected erythrocytes, osmotic lysis OD700, 18 h; higher = more signal, called active from +8 up or from −8 down
# [7] = S6 kinase pathway phospho-S6 level changes – cell-based, A549, cytoblot, luminescence, serum-stimulated, primary screen (AID 1158); conditions: 5 h, higher = more signal;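 also: serum-stimulated A549 lung adenocarcinoma cells; signal is phosphorylated S6 detected by cytoblot immunostaining with HRP secondary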
# [8] = molecular target: NADPH oxidase 2 (Homo sapiens) (UniProt P04839); test: compounds shifting NOX2 Amplex Red fluorescence – cell-based, HEK293-NOX2, PMA-stimulated, NOX inhibitor project, primary screen (AID 1159); conditions: 45 min, higher = more signal, called active from +8 up or from −8 down; also: test concentration not given here
# [9] = molecular target: NADPH oxidase 4 (Homo sapiens) (UniProt Q9NPH5); test: compounds shifting NOX4 Amplex Red fluorescence – cell-based, HEK293-NOX4, tetracycline-induced, NOX inhibitor project, primary screen (AID 1160); conditions: HEK293-NOX4, Amplex Red H2O2 fluorescence, 45 min; higher = more signal, called active from +8 up or from −8 down
# [10] = molecular target: NADPH oxidase 5 (Homo sapiens) (UniProt Q96PH1); test: compounds shifting NOX5 Amplex Red fluorescence – cell-based, HEK293-NOX5, NOX inhibitor project, primary screen (AID 1161); conditions: HEK293-NOX5, ionomycin, 45 min, higher = more signal
# [11] = compound effects on lung adenocarcinoma cell viability – A549, calcein-AM fluorescence, 48 h, basal, profiling panel (AID 1162); conditions: higher = more signal; also: test concentration not given here
# [12] = compound effects on differentiated 3T3-L1 adipocyte viability – cell-based, 3T3-L1 adipocytes, calcein-AM fluorescence, 48 h, basal, profiling panel (AID 1163); conditions: 3T3-L1 adipocytes viability, higher = more signal; also: test concentration not given here
# [13] = compound effects on hepatocellular carcinoma cell viability – HepG2, calcein-AM fluorescence, 48 h, basal, profiling panel (AID 1164); conditions: higher = more signal; also: test concentration not given here
# [14] = compound effects on multiple myeloma cell viability – MM1S, calcein-AM fluorescence, 48 h, basal, profiling panel (AID 1165); conditions: higher = more signal; also: test concentration not given here
# [15] = calcein-AM signal in unstimulated myeloma cells – cell-based, calcein-AM fluorescence, 48 h, PK04 Diversity Set, profiling panel (AID 1166); conditions: RPMI8226 myeloma viability, higher = more signal;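 also: cells grown under basal conditions without added stimulus; test concentration not given here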
# [16] = JC-1 mitochondrial signal, unstimulated HepG2 cells – cell-based, JC-1 fluorescence, 24 h, 100 nL compound, profiling panel (AID 1167); conditions: HepG2 mitochondrial potential, higher = more signal; also: test concentration not given here
# [17] = JC-1 mitochondrial signal, unstimulated adipocytes – cell-based, JC-1 fluorescence, 3T3-L1 adipocytes, 24 h, 100 nL compound, profiling panel (AID 1168); conditions: JC-1 mitochondrial fluorescence, higher = more signal, called active from +8 up or from −8 down; also: test concentration not given here
# [18] = JC-1 mitochondrial signal, unstimulated myeloma cells – cell-based, JC-1 fluorescence, RPMI8226, 24 h, 100 nL compound, profiling panel (AID 1169); conditions: JC-1 mitochondrial potential fluorescence, higher = more signal; also: test concentration not given here
# [19] = JC-1 mitochondrial signal, unstimulated MM1S myeloma – cell-based, JC-1 fluorescence, 24 h, 100 nL compound, profiling panel (AID 1170); conditions: MM1S mitochondrial potential, higher = more signal; also: test concentration not given here
# [20] = resazurin metabolic signal in A549 cells – cell-based, resazurin fluorescence, 24 h, PK04 Diversity Set, profiling panel (AID 1171); conditions: A549 viability, higher = more signal, called active from +8 up or from −8 down; also: test concentration not given here
# Chain of NADPH oxidase 5 (Homo sapiens) (Q96PH1 whole entry, looked up): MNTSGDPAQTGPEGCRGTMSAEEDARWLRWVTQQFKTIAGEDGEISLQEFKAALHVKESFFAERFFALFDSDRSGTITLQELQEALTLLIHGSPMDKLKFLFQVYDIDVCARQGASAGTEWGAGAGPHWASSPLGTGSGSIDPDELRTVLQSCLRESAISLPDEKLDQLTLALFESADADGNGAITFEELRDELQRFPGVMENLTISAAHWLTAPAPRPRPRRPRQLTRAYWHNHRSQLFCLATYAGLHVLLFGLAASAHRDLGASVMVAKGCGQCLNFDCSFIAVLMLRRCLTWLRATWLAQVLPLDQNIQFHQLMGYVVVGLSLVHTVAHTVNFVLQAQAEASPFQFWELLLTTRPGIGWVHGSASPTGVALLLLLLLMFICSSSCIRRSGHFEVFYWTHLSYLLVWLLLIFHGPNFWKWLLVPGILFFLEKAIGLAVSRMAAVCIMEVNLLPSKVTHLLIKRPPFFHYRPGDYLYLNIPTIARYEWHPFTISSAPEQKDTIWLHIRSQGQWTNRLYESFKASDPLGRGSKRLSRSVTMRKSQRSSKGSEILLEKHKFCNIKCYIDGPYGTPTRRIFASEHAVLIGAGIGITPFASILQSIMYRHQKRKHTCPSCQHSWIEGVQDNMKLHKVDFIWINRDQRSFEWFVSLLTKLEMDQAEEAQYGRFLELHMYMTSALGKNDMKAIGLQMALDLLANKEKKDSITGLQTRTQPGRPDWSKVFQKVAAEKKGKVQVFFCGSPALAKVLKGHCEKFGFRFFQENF
# Chain of NADPH oxidase 2 (Homo sapiens) (P04839 whole entry, looked up): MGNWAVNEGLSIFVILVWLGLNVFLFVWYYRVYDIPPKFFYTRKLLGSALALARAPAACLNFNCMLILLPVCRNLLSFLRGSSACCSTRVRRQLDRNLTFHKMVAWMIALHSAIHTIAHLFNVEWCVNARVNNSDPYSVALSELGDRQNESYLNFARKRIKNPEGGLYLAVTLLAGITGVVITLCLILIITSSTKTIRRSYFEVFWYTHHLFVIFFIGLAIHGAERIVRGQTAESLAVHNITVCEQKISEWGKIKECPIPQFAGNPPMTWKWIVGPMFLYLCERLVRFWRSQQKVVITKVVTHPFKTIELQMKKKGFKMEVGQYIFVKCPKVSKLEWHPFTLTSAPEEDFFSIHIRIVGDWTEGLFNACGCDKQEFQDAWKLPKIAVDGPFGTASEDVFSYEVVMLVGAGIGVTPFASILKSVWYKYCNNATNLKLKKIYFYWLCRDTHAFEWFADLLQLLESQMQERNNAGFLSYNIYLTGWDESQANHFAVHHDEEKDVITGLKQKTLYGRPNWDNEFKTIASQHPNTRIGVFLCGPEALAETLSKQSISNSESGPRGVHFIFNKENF
# Chain of NADPH oxidase 4 (Homo sapiens) (Q9NPH5 whole entry, looked up): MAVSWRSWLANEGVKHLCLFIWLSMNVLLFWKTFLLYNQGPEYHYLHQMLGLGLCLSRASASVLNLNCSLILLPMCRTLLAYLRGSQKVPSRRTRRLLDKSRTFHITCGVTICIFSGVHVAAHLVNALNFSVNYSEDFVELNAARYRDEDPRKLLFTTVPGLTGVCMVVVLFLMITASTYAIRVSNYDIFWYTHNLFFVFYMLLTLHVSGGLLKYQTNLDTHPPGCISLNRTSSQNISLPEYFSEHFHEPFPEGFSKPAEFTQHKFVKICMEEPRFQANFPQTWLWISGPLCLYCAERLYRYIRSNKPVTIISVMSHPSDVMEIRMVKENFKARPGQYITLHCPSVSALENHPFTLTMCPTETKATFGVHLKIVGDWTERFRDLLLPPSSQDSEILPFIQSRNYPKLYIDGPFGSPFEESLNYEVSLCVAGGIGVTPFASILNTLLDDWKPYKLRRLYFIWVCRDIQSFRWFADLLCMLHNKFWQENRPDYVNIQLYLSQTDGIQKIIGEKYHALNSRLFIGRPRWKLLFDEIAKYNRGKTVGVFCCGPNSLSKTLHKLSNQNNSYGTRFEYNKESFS
SMILES,z-score [1],composite z-score [2],z-score [3],z-score [4],z-score [5],z-score [6],z-score [7],z-score [8],z-score [9],z-score [10],z-score [11],z-score [12],z-score [13],z-score [14],z-score [15],z-score [16],z-score [17],z-score [18],z-score [19],z-score [20]
N#Cc1ccc(NN2C(C(O)c3ccc([N+](=O)[O-])cc3)C=CC3C(=O)N(c4ccccc4)C(=O)C32)cc1 (stereo not given),-2.18 (inactive),0.0927,11.9 (active),2.06 (inactive),0.362 (inactive),1.49 (inactive),-0.946,-1.45 (inactive),-4.95 (inactive),-3.56,-1.14,0.0202,-0.335,-0.237,-0.402,-1.91,-0.703 (inactive),-0.993,0.0361,0.172 (inactive)
COc1ccc(C(=O)Nc2cccc(CN3C(=O)[C@]4(O[C@H](CC(=O)N5CCC[C@H]5CO)[C@@H]([Si](C)(C)c5ccc(OC)cc5)[C@@H]4C)c4ccccc43)c2)cc1,0.0295 (inactive),-0.012,4.29 (inactive),1.45 (inactive),-0.546 (inactive),0.451 (inactive),1.97,2.73 (inactive),1.65 (inactive),4.27,-0.806,0.902,-3.13,-2.71,-4.33,-1.73,0.248 (inactive),-1.1,-1.64,-2.2 (inactive)
NC(=O)NCC#Cc1ccc2c(c1)[C@]1(C(=O)N2)[C@H](C(=O)NC[C@H](O)c2ccccc2)[C@H]2C(=O)O[C@H](c3ccccc3)[C@H](c3ccccc3)N2[C@@H]1c1ccc(O)cc1,-0.765 (inactive),-0.149,0.397 (inactive),-0.0004 (inactive),2.63 (inactive),-0.048 (inactive),-0.0546,1.3 (inactive),0.02 (inactive),0.404,0.423,-1.13,-0.284,-1.32,0.579,-3.36,-2.46 (inactive),-1.16,-1.49,-0.471 (inactive)
O=C1O[C@@H](c2ccccc2)[C@@H](c2ccccc2)N2[C@@H](c3ccc(OCCO)cc3)[C@]3(C(=O)Nc4ccc(C#CC5=CCCCC5)cc43)[C@@H](C(=O)O)[C@H]12,-0.584 (inactive),-0.0827,-3.36 (inactive),-1.76 (inactive),-10.6 (active),-0.957 (inactive),-0.106,1.67 (inactive),-1.08 (inactive),-0.216,1.09,0.771,-0.128,-3.21,-4.57,-4.12,-4.9 (inactive),-0.946,-1.42,0.872 (inactive)
O=C1O[C@@H](c2ccccc2)[C@@H](c2ccccc2)N2[C@@H](c3ccc(O)cc3)[C@]3(C(=O)Nc4ccc(C#CC5(O)CCCCCC5)cc43)[C@@H](C(=O)N3CCCCCCC3)[C@H]12,0.489 (inactive),2.77,1.32 (inactive),0.836 (inactive),1.17 (inactive),0.564 (inactive),0.181,1.1 (inactive),1.09 (inactive),0.682,0.476,0.49,1.04,0.0939,-1.34,-1.36,0.076 (inactive),-0.764,-0.664,-0.314 (inactive)
O=C1O[C@@H](c2ccccc2)[C@@H](c2ccccc2)N2[C@@H](c3ccc(OCCO)cc3)[C@]3(C(=O)Nc4ccccc43)[C@@H](C(=O)Nc3nc4ccccc4s3)[C@H]12,0.515 (inactive),0.919,5.55 (inactive),2.55 (inactive),1.37 (inactive),2.01 (inactive),0.298,1.68 (inactive),1.24 (inactive),1.63,-0.328,-0.343,0.27,-0.829,-1.17,-3.31,2.07 (inactive),-1.05,-1.86,-1.4 (inactive)
COC(=O)c1ccc(C(O)C2C=CC3C(=O)N(C)C(=O)C3N2NC(=O)OC(C)(C)C)o1 (stereo not given),-1.31 (inactive),0.0622,0.146 (inactive),0.52 (inactive),-0.46 (inactive),0.533 (inactive),-0.785,-0.786 (inactive),-0.929 (inactive),0.396,0.441,-0.425,0.0285,-0.978,-0.342,-1.28,-0.429 (inactive),-0.535,0.395,0.347 (inactive)
O=C1OCCC=C[C@H]2OC34C=CCN(c5ccc6ccccc6c5)C(=O)[C@H]3N(CCCCCO)C(=O)[C@@H]4C12 (stereo not given in full),1.3 (inactive),0.831,3.56 (inactive),0.526 (inactive),2 (inactive),0.599 (inactive),-0.37,1.95 (inactive),0.913 (inactive),2.57,0.32,-0.691,1.84,1.35,0.0492,1.53,-0.279 (inactive),-0.0802,-0.0576,0.384 (inactive)
[N-]=[N+]=NCc1ccccc1[C@@H]1OC(c2ccc(OCCCO)cc2)=N[C@]1(Cc1ccccc1N=[N+]=[N-])C(=O)NCc1ccccc1,-2.95 (inactive),0.639,21.8 (active),4.97 (inactive),3.79 (inactive),1.33 (inactive),-0.33,-0.654 (inactive),0.0734 (inactive),0.235,0.103,0.0085,-0.829,-0.466,0.22,1.47,-0.385 (inactive),-0.749,-1.37,-0.234 (inactive)
Cc1ccc(S[C@]2(C(=O)NC3CC3)CC(=O)N(C3CCCCC3)[C@@H]2c2ccc(CO)cc2I)cc1,0.639 (inactive),0.112,6.07 (inactive),0.898 (inactive),-0.0504 (inactive),0.427 (inactive),-0.208,0.655 (inactive),-0.194 (inactive),1.38,1.07,-0.07,1.12,-2.5,-1.7,1.62,0.124 (inactive),-0.558,-1.2,-0.0731 (inactive)
C=CCNC(=O)[C@@H]1[C@H]2C(=O)O[C@H](c3ccccc3)[C@H](c3ccccc3)N2[C@H](c2ccc(OCCO)cc2)[C@@]12C(=O)Nc1ccccc12,1.52 (inactive),0.0235,5.12 (inactive),0.39 (inactive),-0.844 (inactive),0.002 (inactive),4.16,1.38 (inactive),0.767 (inactive),-0.355,1.66,1.59,0.521,0.491,0.0581,-0.912,1.01 (inactive),-0.725,0.224,-0.0995 (inactive)
O=C/C=C/c1ccc(Cl)cc1,0.73 (inactive),-0.0885,-0.406 (inactive),-2.04 (inactive),-0.316 (inactive),-2.54 (inactive),0.617,-0.506 (inactive),-0.869 (inactive),1.44,1.04,-0.0776,0.265,-3.17,0.45,1.32,-0.34 (inactive),-0.762,-1.25,-0.835 (inactive)
C=CC(COC(C)=O)NS(=O)(=O)c1ccc(Br)cc1 (stereo not given),-1.32 (inactive),0.157,0.132 (inactive),-0.168 (inactive),-0.73 (inactive),-0.064 (inactive),0.495,-0.334 (inactive),-0.0279 (inactive),-0.377,-0.0852,-0.13,-0.239,0.101,-0.453,-0.642,-0.869 (inactive),0.392,0.654,-0.283 (inactive)
